These results are taken from PubChem BioAssay (NCI).

Compounds without any hit were thinned out: in the full panel of roughly 83,000, 20% have a hit.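 How to read the values: 0–100, growth inhibition (40 = 60% inhibited); 0, no net growth; -100 to 0, cell death (-40 = 40% of starting cells died; -100 = all dead).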 Unmarked numbers belong to inactive results. Calls of active or inactive are those of the source. Rule for the calls: active = growth percent below 10; inactive = the rest.

In this experiment the test system is HL-60(TB) leukemia. The experiment in a line: NCI-60 one-dose screen, 48 h (100 = growth as untreated, 0 = no growth, -100 = all killed). Particulars: 10 µM unless noted.
For `COc1cc(-c2nc(-c3ccccc3)[nH]c2-c2ccnc(NCCCNS(=O)(=O)c3cccc(F)c3)n2)ccc1Cl`, the growth was 55.1%.
The same measure for `CC(C)Sc1nc(-c2ccccc2)c(C#N)c(N2CCOCC2)n1`: 105%; for `Oc1ccc(-c2nc3ccc(/C(=N\N=C\c4ccc(Cl)cc4)c4ccccc4)cc3[nH]2)cc1`: 27.5%; for `CCCCCCCCNC(=O)c1ccc(Cn2c(CCCC)nc3c(N)nc4ccccc4c32)cc1`: -57.6% (active).
In the case of `CCOc1ccccc1NC1=C(Cl)C(=O)c2nc(C)ccc2C1=O` it was -36.8% (active); in that of `COc1ccc2c(c1)C=CC1(O2)Oc2ccc(OC)cc2C=C1C` (stereo not given), -3.1% (active).
For `CCc1nnc(NC(=O)c2cc(-c3ccc(Cl)cc3Cl)oc2C)s1`, the growth is 88.5%.
In the case of `O=C(NNc1nc2cc(F)cc(F)c2n2cccc12)c1ncccn1` it was -2.92% (active); in that of `O=C(O)CC1CCN(c2ccc3nnc(Cl)n3n2)CC1`, 104%.
The same measure for `O=C(Nc1ccccc1)Nc1nc2ccc([N+](=O)[O-])cc2s1`: -35.9% (active); for `CCOC(=O)c1c(NC(=O)c2ccc(C(C)(C)C)cc2)sc2cc(OCCN3CCCCC3)ccc12`: 27.1%.
The same measure for `COc1ccc(/C=N/N=C(/c2ccccc2)c2ccc3nc(-c4ccc(Cl)cc4)[nH]c3c2)cc1`: 67.2%; for `O=C(CNc1nc(-c2cccc([N+](=O)[O-])c2)cs1)Nc1cccc(Cl)c1`: 105%.
Take `CCOC(=O)c1c(Nc2ccccc2)nn2c(N)c(C#N)c(-c3ccccc3)nc12`: the growth is 70.9%.
The same measure for `CN1CCN(c2ccc(Nc3nc(NCCNC(=O)c4ccc(F)cc4)c4sccc4n3)cc2)CC1`: 34.3%; for `CCN1C(=O)N(CC)C2SC(N/N=C/c3ccc(F)cc3)=NC21` (stereo not given): 2.85% (active); for `C=C(C)[C@@H]1CC[C@]2(C(=O)O)CC[C@]3(C)[C@H](CC[C@@H]4[C@@]5(C)C/C(=C/c6ccccn6)C(=O)C(C)(C)[C@@H]5CC[C@]43C)[C@@H]12`: 15.3%.
Turning to `CCOC(=O)c1c(Nc2ccccc2)nn2c(-c3ccc(Cl)cc3)ccnc12`, the growth was 86.7%.
In the case of `COc1ccc2c(c1)c(-c1cc(N)n3nc(-c4cn(C)c5ccc(OC)cc45)cc3n1)cn2C` it was 5.19% (active).
In the case of `COc1ccc([C@@H]2c3[nH]c4ccccc4c3C[C@H]3C(=O)N(C4CCN(CC5CCCCC5)CC4)CC(=O)N23)c(OC)c1` it was 47.7%; in that of `CCOC(=O)c1c(Nc2ccccc2)nn2c(-c3ccc(OC)cc3)ccnc12`, 77.3%; in that of `Cc1cc(NS(=O)(=O)c2ccc(NC(=O)CSc3nc4ccccc4c(=O)n3-c3ccccc3)cc2)no1`, 110%.
In the case of `CC(=C(c1ccc(OCCCN(C)C)cc1)c1ccc(OCCCN(C)C)cc1)c1ccc(Cl)cc1` it was 75.5%; in that of `C#Cc1cc(OC)c(C(=O)Nc2ccc(F)cc2C(=O)Nc2cccc(S(=O)(=O)C(F)(F)F)c2)cn1`, -51.6% (active); in that of `CS(=O)(=O)c1ccc(-n2cc(/C=N/O)c(-c3ccccc3)n2)cc1`, -45.8% (active).
With `CC(C)N=C(N/C(N)=N/c1nc2ccccc2s1)NC(C)C`, the growth is 41.7%.
In the case of `COc1ccc(S(=O)(=O)NCCCNc2nccc(-n3cnc4ccccc43)n2)cc1` it was 110%.
In the case of `CN1C(=O)N(C)C2Nn3c(s/c(=C\c4ccccn4)c3=O)=NC21` (stereo not given) it was 110%.
In the case of `OC1CCN(CCCOc2c3ccc(Cl)cc3nc3c2oc2ccccc23)CC1` it was -35% (active).
`C=CCn1c(SCC(=O)c2ccc(OC)cc2)nnc1-c1ccc(OC)cc1`: the growth is 90.8%.
Turning to `COc1ccc(S(=O)(=O)NCCCNc2nccc(-c3[nH]c(-c4ccccc4)nc3-c3ccc(Cl)c(O)c3)n2)cc1`, the growth is 43.2%.
In the case of `O=C(NNc1nc2cc(F)ccc2n2c(CN3CC4(COC4)C3)ccc12)c1cnccn1` it was -30.1% (active).
In the case of `CCOc1cccc(/C(N)=N/C(N)=N/c2nc3ccccc3s2)c1` it was 72.2%; in that of `CCc1cc(OC(=O)N2CCC(N3CCCCC3)CC2)ccc1Nc1cc(-c2ccc(-n3cccn3)cc2)[nH]n1`, 62.5%.
In the case of `COc1cc2cc(Oc3ccc(NC(=O)Nc4cccc(C(F)(F)F)c4)cc3)c(C)nc2cc1OCCN(C)C` it was 133%; in that of `NC(N)=Nc1ccc(Oc2ccc(Nc3ccc(Cl)c(C(F)(F)F)c3)cc2)cc1`, -33.8% (active).
As for `N/C(=N\C(N)=N\c1nc2ccccc2s1)c1cccc(F)c1`, the growth is 83% [5 µM].
The same measure for `Cc1ccsc1[C@H]1c2[nH]c3ccccc3c2C[C@H]2C(=O)N(CCCCCCC(=O)NO)CC(=O)N12`: 104%; for `COc1cc(/C=C2\C(=O)Nc3ccccc32)ccc1OCc1ccc(F)cc1`: 115%; for `NS(=O)(=O)c1cccc(Nc2nc(SCC(=O)c3ccc(Cl)cc3)nc3c2CCC3)c1`: 111%.
